Screens (PubChem)
This excerpt belongs to a sample that is enriched for hits.
GIRK2 activator = activators of NPY4-receptor-primed GIRK2 channels, summary, cell-based, HEK293, thallium flux | HEK293 GIRK2/NPY4 cells, thallium flux fluorescence | activation (% efficacy), % for hits at 37.5 µM | 34,000 tested, under 10 active;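 active = primary screen hit, no activity in plain HEK293 cells, and in GIRK2-only cells above 5% efficacy rising with concentration; inactive = the rest, including fluorescent compounds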;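 note: efficacy is normalized control-subtracted fluorescence 15 s after thallium addition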
Target sequence (P48051 whole entry, looked up): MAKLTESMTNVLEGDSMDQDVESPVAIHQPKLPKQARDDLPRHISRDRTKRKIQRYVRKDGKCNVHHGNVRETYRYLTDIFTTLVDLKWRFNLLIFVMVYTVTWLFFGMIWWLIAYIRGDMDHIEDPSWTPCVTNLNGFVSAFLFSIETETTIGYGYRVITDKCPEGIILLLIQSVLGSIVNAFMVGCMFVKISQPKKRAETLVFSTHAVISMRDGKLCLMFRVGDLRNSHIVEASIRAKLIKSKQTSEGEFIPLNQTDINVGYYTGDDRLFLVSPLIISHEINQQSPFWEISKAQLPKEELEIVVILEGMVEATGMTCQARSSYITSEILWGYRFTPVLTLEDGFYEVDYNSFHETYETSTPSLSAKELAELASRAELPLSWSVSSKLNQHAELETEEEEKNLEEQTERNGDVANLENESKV
GluA2 TARP mod = modulators of GluA2-stargazin AMPA receptor complexes, primary screen, cell-based, membrane potential dye; calls only at 30 µM; HEK293 GluA2+stargazin, membrane potential dye (FDSS), glutamate EC50; hits were called plate by plate, in both directions; 3.5% of 40,000 active; Voltage-dependent calcium channel gamma-2 subunit (Mus musculus) + Glutamate receptor 2 …;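 active = any of four per-well response measures lying three or more SD from its plate-wide compound average, in either direction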
Calls only; ! = repeats disagree.

Screening Cc1ccc(S(=O)(=O)CCCC(=O)Nc2ccccc2Oc2ccccc2)cc1 returned GIRK2 activator inactive and GluA2 TARP mod active.
For O=S(=O)(NCC(O)(c1ccco1)C1CC1)c1cccc(C(F)(F)F)c1 (stereo not given) the results were GIRK2 activator inactive and GluA2 TARP mod active.
`COCC(=O)N1CCCc2ccc(NC(=O)Cc3ccccc3Cl)cc21` gave GIRK2 activator inactive and GluA2 TARP mod inactive.
`O=C(c1ccc(F)cc1Cl)N(CCc1cccs1)Cc1cccnc1` gave GIRK2 activator inactive.
CCC(C)(C)C(=O)Nc1nc2ccc(S(C)(=O)=O)cc2s1 was read as GIRK2 activator inactive and GluA2 TARP mod inactive.
For CCc1ccc(S(=O)(=O)N2CCN(CCn3ccnc3)CC2)cc1 the results were GIRK2 activator inactive.
Cc1c(C)n2c3c(=O)n(CC(N)=O)c(=O)n(C)c3nc2n1-c1ccc(Br)cc1 was read as GluA2 TARP mod inactive.
For Cc1ccc(S(=O)(=O)N2CCN(c3ccc4nnc(C)n4n3)CC2)cc1C the results were GIRK2 activator inactive and GluA2 TARP mod active.
`COc1ccc(CNC(=O)c2snc(C(=O)N3CCCC3)c2N)cc1` gave GIRK2 activator inactive and GluA2 TARP mod inactive.
For COc1cc([N+](=O)[O-])ccc1NC(=O)c1ccc(=O)n(Cc2ccccc2Cl)c1 the results were GIRK2 activator inactive and GluA2 TARP mod inactive.
Cc1ccc(CNC(=O)Cn2cnc(-c3ccc(C)cc3)cc2=O)cc1 was read as GIRK2 activator inactive and GluA2 TARP mod inactive.
Screening COc1ccc(OC)c(C(=O)/C=C/c2ccccc2Cl)c1 returned GluA2 TARP mod active.
`O=C(Nc1nc2ccc([N+](=O)[O-])cc2s1)c1ccc(=O)n(Cc2ccccc2)c1` gave GIRK2 activator inactive and GluA2 TARP mod active.
`Cc1cc(-c2nnc(NC(=O)c3ccc(S(=O)(=O)N4CCCCC4)cc3)o2)nn1C` gave GIRK2 activator inactive and GluA2 TARP mod active.
`COCCN1CCC(CNS(=O)(=O)c2ccc(OC)cc2)CC1` gave GIRK2 activator inactive and GluA2 TARP mod inactive.
For O=C(NCc1cccc(Br)c1)c1nc(-c2nc(-c3ccccn3)no2)cs1 the results were GIRK2 activator inactive.
For O=C(Cc1csc(Nc2ccccc2)n1)NCCc1c[nH]c2ccccc12 the results were GIRK2 activator inactive and GluA2 TARP mod active.
For COc1ccc(Nc2nc(C)c([N+](=O)[O-])c(NCc3ccco3)n2)c(OC)c1 the results were GIRK2 activator inactive and GluA2 TARP mod inactive.
Screening Nc1c(S(=O)(=O)c2cccs2)c2nc3ccccc3nc2n1Cc1ccco1 returned GIRK2 activator inactive and GluA2 TARP mod inactive.
For COc1ccc(Cl)cc1C(=O)NCC(O)(c1ccccc1)C1CC1 (stereo not given) the results were GluA2 TARP mod active.
COc1ccc(S(=O)(=O)N2CCCc3cc(NS(=O)(=O)c4ccccc4)ccc32)cc1 was read as GluA2 TARP mod inactive.
O=C(Nc1ccc(S(=O)(=O)NC2CCCCC2)cc1)C1CCCO1 (stereo not given) was read as GIRK2 activator inactive and GluA2 TARP mod active.
For O=S(=O)(NCC(O)(c1ccccc1)C(F)(F)F)c1ccccc1Cl (stereo not given) the results were GIRK2 activator inactive and GluA2 TARP mod inactive.
`Cc1nnc2ccc(N3CCN(S(=O)(=O)c4ccc(Cl)c(Cl)c4)CC3)nn12` gave GIRK2 activator inactive and GluA2 TARP mod inactive.
For CC(=O)c1ccc(S(=O)(=O)NCCOc2ccc3nnc(C)n3n2)cc1 the results were GIRK2 activator inactive and GluA2 TARP mod inactive.
`COc1ccc(S(=O)(=O)Nc2nc(CCC(=O)Nc3nnc(C)s3)cs2)cc1` gave GIRK2 activator inactive and GluA2 TARP mod active.
`CCCC(=O)NCCNc1ccc(Nc2ccncc2)nn1` gave GIRK2 activator inactive and GluA2 TARP mod inactive.
Screening CCn1nc(C)cc1C(=O)N1CC(=O)Nc2ccccc21 returned GIRK2 activator inactive and GluA2 TARP mod inactive.
For O=C1CC(c2nc3ccccc3n2CC2CCCCC2)CN1CCc1ccccc1 (stereo not given) the results were GluA2 TARP mod active.
Screening COCCn1c(SCC(=O)c2c(C)[nH]c3ccccc23)nc2cc(C(=O)NC(C)C)ccc2c1=O returned GluA2 TARP mod active.
O=C(Nc1ccc(F)c(C(F)(F)F)c1)C1CCN(C(=O)NC2CC2)CC1 was read as GIRK2 activator inactive and GluA2 TARP mod active.
O=C(NCC1CCN(C(=O)Nc2ccc(F)cc2)CC1)c1ccc(C(F)(F)F)cc1 was read as GIRK2 activator inactive and GluA2 TARP mod inactive.
CC1CCCCN1c1ccc(N2CCN(S(=O)(=O)c3cccc([N+](=O)[O-])c3)CC2)nn1 (stereo not given) was read as GIRK2 activator inactive and GluA2 TARP mod inactive.
For CSc1ccccc1CN1CCC(CNC(=O)Nc2ccccc2Cl)CC1 the results were GIRK2 activator inactive and GluA2 TARP mod inactive.
For Cc1ccc(S(=O)(=O)NCC2CCN(C)CC2)c(C)c1 the results were GIRK2 activator inactive and GluA2 TARP mod inactive.
`O=C(Cn1cc(-c2ccccc2)c(N2CCOCC2)n1)Nc1ccc2c(c1)OCCO2` gave GIRK2 activator inactive.
CC(C)(C)N1CC(c2nc3ccccc3n2CCOc2ccccc2)CC1=O (stereo not given) was read as GluA2 TARP mod inactive.
Screening CSc1ccccc1C(=O)N(CCc1ccccc1)Cc1ccccn1 returned GIRK2 activator inactive and GluA2 TARP mod inactive.
`O=C(c1ccccc1)c1ccc(OCC(O)CN2CCN(c3ccccc3F)CC2)cc1` (stereo not given) gave GIRK2 activator inactive and GluA2 TARP mod inactive.
Cn1c(=O)[nH]c(=O)c2c1ncn2CC(=O)NCCO was read as GIRK2 activator inactive and GluA2 TARP mod inactive.
Screening Cc1c(C)n2c3c(=O)n(CCCc4ccccc4)c(=O)n(C)c3nc2n1C(C)C returned GIRK2 activator inactive and GluA2 TARP mod active.
Screening CCN1CCc2nc(-c3ccc(F)cc3)n(CC(=O)Nc3ccc4c(c3)CCC4)c(=O)c2C1 returned GIRK2 activator inactive.
CCOCCn1c(N2CCN(Cc3cccc4ccccc34)CC2)nc2c1c(=O)[nH]c(=O)n2C was read as GluA2 TARP mod inactive.
Screening Cc1ccc(S(=O)(=O)N(CC(O)CNCCC(=O)O)c2ccc(F)cc2)cc1 (stereo not given) returned GIRK2 activator inactive and GluA2 TARP mod inactive.
`COc1ccc(/C=C\C(=O)Nc2cc(C3CC3)nn2-c2nc(C(C)C)cc(=O)[nH]2)cc1OC` gave GIRK2 activator inactive and GluA2 TARP mod active.
For COC(=O)Nc1nc(CC(=O)NCCc2c[nH]c3ccccc23)cs1 the results were GIRK2 activator inactive.
For O=c1cc(-c2ccccc2Cl)oc2ccc(F)cc12 the results were GluA2 TARP mod inactive.
O=S(=O)(Cc1ccccc1F)NCC1CCN(C2CCCC2)CC1 was read as GIRK2 activator inactive and GluA2 TARP mod inactive.
Cc1c(C)c(C)c(S(=O)(=O)NCCC(O)c2ccco2)c(C)c1C (stereo not given) was read as GIRK2 activator inactive and GluA2 TARP mod active.
`CC(C)COC(=O)Nc1nc(CC(=O)NCC2CCCCC2)cs1` gave GIRK2 activator inactive.
